In PubChem BioAssay AID463173 (ICCB-Longwood Screening Facility, Harvard Medical School, 2010) one finds survival data, which are given here for 89 compounds.

Hit rate of the full screen: of about 52,000 compounds, about 1,700 (3.3%) were called active. Only a selection was taken, and actives are over-represented in it overall. Values without a mark were called inactive. Cut-off read from the data, not from the text of the source: active = survival mostly below about 52% (no sharp cut-off); inactive = mostly above about 56%.

For the assay, the system named is Wild type. Put plainly: growth inhibition of S. aureus wild type versus tarO mutant, primary screen, teichoic acid synthesis inhibitors, RN4220, OD600 (AID 463173). Particulars: S. aureus RN4220 wild type/DeltatarO growth, OD600, 18 h, hits give low values, screened at 18.75 µg/mL (by protocol).
For `Cc1cncn1CCc1nc2c3ccccc3nc(SCC(=O)Nc3cccc(Cl)c3)n2n1`, the survival is 80%.
Next, `COc1ccc(CNC(=O)c2cnn(-c3ccc(OC)cc3)c2C2CCN(C(=O)OC(C)(C)C)CC2)cc1`: 76%; `O=C(CCc1ccccc1)Nc1nnc(CCN2CCCCC2)s1`: 97%.
For `CCOc1ccc(CNCCSc2nnnn2C)cc1OC` the value was 72%.
Take `CCc1ccc(C(=O)c2cn(CC(=O)Nc3ccc(OC)c(Cl)c3)c3nc(C)ccc3c2=O)cc1`: the survival is 119%.
Next, `Cc1ccc(Cn2c(C(=O)O)c(CNC3CCCCCC3)c3ccc(C)cc32)cc1`: 74%; `CC(C(=O)Nc1ccc(F)c(Cl)c1)N1Cc2ccccc2C1=O` (centres undefined): 0% (active).
`Cc1cc(C)cc(OCC(=O)Nc2ccc(-c3nc4ccccc4s3)cc2)c1`: the survival is 88%.
Next, `OCCCn1c(-c2ccc(F)cc2)csc1=Nc1ccc(F)cc1`: 9% (active).
For `COCCCNC(=O)c1ccc(CSc2nc3cccnc3n2Cc2ccc(OC)cc2)cc1` the value was 94%; for `Cc1nn(C(=O)c2ccc(Cl)cc2)c(C)c1Sc1ccc(Cl)cc1`, 40%; for `COc1cccc(/C=N/n2c(N)nc3ccccc32)c1OC`, 103%.
Next, `CCCOc1ccc(Nc2cc(C)nc(C)n2)cc1`: 82%; `COc1ccc(CNC(=O)Cc2c(C(=O)O)c(C)cn2C)cc1`: 83%.
In the case of `Cc1ccsc1CCN1C(=O)N(c2ccc(F)cc2)C(=O)C1CC(=O)Nc1ccccc1` (centres undefined), the survival is 72%.
For `Cc1ccc(NC(=O)Cn2c(=O)n(Cc3nc(C)no3)c(=O)c3cc4c(cc32)OCO4)cc1` the value was 90%.
Next, `N#Cc1c(N2C(=O)C3C4C=CC(C4)C3C2=O)sc2c1CCCC2` (centres undefined): 108%.
Next, `COc1ccccc1CNC(=O)c1cccn1-c1nnc(N2CCCCC2)s1`: 10% (active).
Turning to `COc1ccc(C(CNC(=O)c2oc3cc(C)c(C)cc3c2C)N2CCCCC2)cc1` (centres undefined), the survival was 102%.
Regarding `CC(=O)c1ccc(N2CCN(c3ccc(NC(=O)c4ccc(F)cc4)cc3C(=O)O)CC2)cc1`, the survival is 14% (active).
For `Cc1ccc(C(=O)Nc2cccc3cccnc23)cc1Cl` the value was 75%.
For `Cc1cc(C(=O)NCc2ccccc2)c2c(C)nn(-c3cccc(F)c3)c2n1` the value was 14% (active).
For `O=C(NC1CC(=O)N(c2ccccc2)C1)c1ccc(S(=O)(=O)N2CCCCC2)cc1` (centres undefined) the value was -1% (active); for `COc1ccc(OCC(=O)Nc2ccc(-c3nc4cc(C)c(C)cc4o3)cc2)cc1`, 77%; for `COc1ccc2c(c1)c1c(c(=O)n(-c3cccc(Cl)c3)c(=O)n1CC(=O)N1CCCC1)n2C`, 73%.
Take `COC(=O)COc1ccc(S(=O)(=O)N2CCCCC2)cc1C`: the survival is 117%.
For the compound `CCc1ccc(NC(=O)CN2CCN(C3CCCCC3)C(=O)C2=O)cc1`, the survival is 77%.
For `Cc1oc(-c2ccccc2)nc1Cn1c(=O)cc(-c2ccccc2)c2c(C)nn(C)c21` the value was 76%; for `CCCCN1C(=O)C(O)(CC(=O)c2ccc(C)cc2C)c2cc(Br)ccc21` (centres undefined), 1% (active); for `Cc1nc2nc(NC(=O)CC(C)C)[nH]n2c(=O)c1Cc1ccccc1`, 110%.
For `Cc1ccccc1NC(=O)C(=O)NCC1(c2ccccc2)CCCC1` the value was 94%; for `COc1cc(OC)c(NC2(c3ccccc3)C(=O)c3ccccc3C2=O)cc1Cl`, 65%; for `COc1ccccc1C(=O)NCCn1cc(SCc2ccc(C)cc2)c2ccccc21`, 3% (active).
For `O=C(c1cc2ccc3cccnc3c2[nH]1)N1CCN(c2ccc(Cl)cc2)CC1` the value was 91%.
With `Cc1nc(-c2ccccc2)sc1CCNC(=O)C(=O)Nc1ccc(F)c(Cl)c1`, the survival was 1% (active).
For `Cc1nc2nc(SCC(=O)NCCc3ccccc3)nn2c(C)c1Cc1c(F)cccc1Cl` the value was 65%.
Next, `Cc1ccc(-c2cnc(NCc3ccc(C(C)C)cc3)n2C)cc1`: -13% (active).
For the compound `CC(=O)N1CCc2cc(S(=O)(=O)C(C)CC(=O)Nc3ccc(Br)c(C)c3)ccc21` (centres undefined), the survival is -6% (active).
For `CN1/C(=C2/SC(=O)N(Cc3ccccc3)C2=O)Sc2ccccc21` the value was 118%.
With `O=C(NCCO)C(=O)NCC(c1ccc2c(c1)OCO2)N1CCOCC1` (centres undefined), the survival was 59%.
`Cc1nn2c(C)c(C(=O)NCc3ccc(OC(C)C)cc3)cnc2c1-c1ccc(F)cc1`: the survival was 76%.
For `CCOCCCn1c(SCC(=O)Nc2ccccc2OC)nc2c(oc3ccccc32)c1=O` the value was 81%; for `O=c1[nH]c2ccc(NCc3ccc(-c4ccc(Cl)cc4)o3)cc2[nH]1`, 111%.
Next, `CCc1ccc(NC(=O)Cn2c(=O)n(CCCC(=O)NCc3ccccc3Cl)c(=O)c3ccccc32)cc1`: 136%.
Next, `O=C(CSc1nc(-c2cccs2)cc(C(F)(F)F)n1)Nc1ccccc1Cl`: 99%; `CN1CCN(C(CNC(=O)c2ccc(F)cc2)c2ccc3c(c2)OCO3)CC1` (centres undefined): 70%.
Take `Cc1ccc2c(c1)c1c(c(=O)n(-c3ccccc3C)c(=O)n1CC(=O)NCC1CCCO1)n2C` (centres undefined): the survival is 66%.
For `Cc1nc2ccccc2c(=O)n1/N=C1\C(=O)N(C)c2ccccc21` the value was 108%; for `COc1ccc(C(=O)Nc2nc3c(s2)Cc2cc(OC)ccc2-3)cc1`, 72%.
Next, `Cc1ccc(Cl)cc1NC(c1ccc(F)cc1)c1nnc(-c2ccccc2)o1` (centres undefined): 117%.
For `COc1ccc(NC(=O)Cn2cc(S(=O)(=O)c3ccccc3)c(=O)c3cc4c(cc32)OCO4)cc1`, the survival was 79%.
Next, `CCc1ccc(NC(=O)c2cnc3sc(N4CCCC4)nn3c2=O)cc1`: 85%; `CCOC(=O)N1CCC(NC(=O)c2cnn(-c3ccc(F)cc3F)c2C2CCN(C(=O)OC(C)(C)C)CC2)CC1`: 82%.
Next, `CCc1ccc(CNC(=O)C2CCN(C(=O)c3ccc(-n4c(C)cc5ccccc54)s3)CC2)cc1`: 81%; `COc1cc(NC(=O)c2nc3ccccc3nc2N2CCCCC2)cc(OC)c1OC`: 82%.
Next, `COc1ccc(N2CCN(CCCNC(=O)Cn3c(-c4cccs4)cc4ccccc43)CC2)cc1`: 86%.
As to `Cc1cccc(NC(=O)c2cc3c([nH]c2=O)CC(c2ccccc2)CC3=O)c1` (centres undefined), the survival was -3% (active).
Next, `COC(=O)c1c(NC(=O)CCCOc2ccc(C)cc2)sc2c1CCCC2`: 3% (active).
Next, `CCN(CC(O)COc1ccc(OCC(O)CN(CC)C2CCCCC2)cc1)C1CCCCC1` (centres undefined): 109%; `CCc1nn2c(=O)cc(COC(=O)c3cccc(NC(=O)c4ccccc4C)c3)nc2s1`: 91%; `CCc1nnc(SCc2cccc(Cl)c2)c2cc3sccc3n12`: 2% (active).
Take `Cc1ccc(-c2onc(C)c2C)cc1S(=O)(=O)N1CCc2ccccc21`: the survival was 117%.
Next, `Cc1ccc2nc(-c3ccccn3)c(Nc3ccccc3C)n2c1`: 18% (active); `CCOC(=O)c1c(NC(=O)COc2cccc(C)c2C)sc2c1CCC(CC)C2` (centres undefined): 78%.
For `COc1cccc(-c2nc(CS(=O)(=O)CC(=O)NCCc3ccc(Cl)cc3)c(C)o2)c1` the value was 78%; for `CNS(=O)(=O)c1ccccc1C(=O)N/N=C/c1ccc(OC)c(OC)c1`, 102%.
For `O=C(c1cc2nc(-c3ccccc3)cc(-c3ccccc3)n2n1)N1CCCC1` the value was 100%; for `O=C(Nc1ccccc1C(F)(F)F)C1CCN(S(=O)(=O)c2ccccc2)CC1`, 72%; for `Cc1cc(C)c(NS(=O)(=O)c2ccc3c(c2)NC(=O)CCS3)c(C)c1`, 60%.
With `COc1cc2c(-c3ccccc3Cl)nc3c(c(C)nn3-c3ccccc3)c2cc1OC`, the survival is 73%.
For `Cc1cc(N2CCCC(O)C2)n2nc(C)c(-c3ccc(F)cc3)c2n1` (centres undefined) the value was 120%; for `CCOc1ccc(C(=O)Nc2ccc(-c3cc4ccccc4oc3=O)cc2)cc1Br`, 75%; for `Clc1cccc(N2CCN(c3ncnc4c3nc3n4CCCCC3)CC2)c1`, 3% (active).
Next, `Cc1nc(-c2ccc(S(=O)(=O)NCc3ccc(F)cc3)cc2)co1`: 68%; `COc1ccc(N2CCN(c3oc(/C=C/c4ccccc4OC)nc3C#N)CC2)cc1`: 86%; `CC(C)(C)OC(=O)N1CCC(c2c(C(=O)NCc3ccccc3)cnn2-c2ccc(F)cc2)CC1`: 133%.
For `CCc1ccc(NC(=O)CC2C(=O)N(c3cccc(C)c3)C(=O)N2Cc2cccs2)cc1` (centres undefined) the value was -3% (active).
As to `O=C(NCC1CCCO1)c1ccc(NC(=O)c2ncn[nH]2)cc1` (centres undefined), the survival was 98%.
For `Cc1ccc(C(=O)Nc2nc(-c3nnn(-c4cccc(Cl)c4C)c3C)ns2)cc1C` the value was 136%.
Next, `CCOc1ccc(CCNC(=O)c2ccc3c(c2)N(Cc2ccccc2F)C(=O)c2ccccc2S3=O)cc1OCC` (centres undefined): 84%; `Cc1ccc(Nc2c3c(nc4nncn24)CCC3)cc1C`: 76%; `CCc1ccccc1NC(=O)Cn1nc(C(F)(F)F)c2c1CCCC2`: 84%.
For `O=c1cc(-c2ccccc2)nc(SCc2nc(-c3ccc(C(F)(F)F)cc3)no2)[nH]1`, the survival was 150%.
Next, `CCCCCCSc1ncc(C#N)c(N)n1`: 119%; `COc1ccccc1Cn1cc(C(=O)c2ccc(C)cc2)c(=O)c2cc3c(cc21)OCCO3`: 83%; `CCOc1cc(Cl)c(S(=O)(=O)n2cc(C)nc2CC)cc1Cl`: -7% (active).
Next, `Cc1ccc2cccc(NC(=O)COc3cc(C)c(Cl)c(C)c3)c2n1`: 82%; `Cc1cc(=O)n(Cc2c(F)cccc2Cl)c2c1c(C)nn2C`: 71%.
On to `Cc1ccccc1NC(=O)Cn1c(SCC(=O)Nc2ccc(F)cc2)nc2ccccc21`, for which the survival is 76%.
